Bioassay records as filed in PubChem.
HCMV antiviral = blocks human cytomegalovirus replication; HFF cells, HCMV-luciferase reporter, 72 h; hits give low values; activity change, negative = inhibition, % at 57.5 µM; hit rate 4.5% among 410,000; AID 1259415; in the data active means activity change below about -60%; inconclusive means no clear call, values can overlap the other calls; inactive means above about -39%
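Two-dose cell screen: HFF monolayers treated with compounds and infected with luciferase-expressing HCMV at 1 PFU/cell, 72 h at 37C, then lysed for luciferase measurement.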
Pf growth 96h = inhibits malaria parasite growth, 96 h; P. falciparum luciferase reporter growth, 96 h; Potency, µM (titrated, usually from 28.7 µM), for the others: at the top dose activity change, negative = inhibition, hits mostly inhibitors; hit rate 6.9% among 320,000; further: potency means the concentration at half of the fitted maximal effect
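Two parasite generations (96 h, 37 C, 5% CO2) of compound exposure in infected erythrocytes (0.05% parasitemia, 2% hematocrit). Luciferase-reporter P. falciparum; decreased luminescence indicates inhibited growth, aimed at apicoplast-acting delayed death.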
Pf growth 48h = P. falciparum growth inhibition at 48 hours (one generation) | P. falciparum luciferase growth in erythrocytes, 48 h | Potency, µM (top dose mostly 28.7 µM), without a hit: at the top dose activity change, negative = inhibition, most hits filed as inhibitors | hit rate 5.9% among 310,000 | AID 504832; further: potency means the concentration at half of the fitted maximal effect
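A one-generation exposure of luciferase-tagged malaria parasites in RPMI 1640/Albumax erythrocyte culture, 37 C and 5% CO2. Inhibition is inferred from decreased luminescence after adding detection reagent.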
HCV inh = HCV inhibition. Huh7.5.1 HCVcc-Cre infection, luciferase reporter, 44 h. Potency, µM (series often up to 41.8 µM), for inactives: top-dose activity change, negative = inhibition, most hits filed as inhibitors. hit rate 3.4% among 340,000; further: potency means the concentration at half of the fitted maximal effect
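1,000 cells/well; 4 h culture; + compound; + HCVcc-Cre (~0.5 moi); 44 h; luciferase substrate, RT 15 min; read 15 sec.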
Active calls of the source: *; ? = inconclusive; nt = no result given; [ ] = dose if it differs, or a comment. Only some compounds are listed: those with a hit (about 13% of all), similar ones and a draw of the others. Unless noted, the call rests on the fitted dose curve; in most records, active means well fitted inhibition curve with a large enough effect; inconclusive means small, poorly fitted or top-dose-only effect, or another doubt; inactive means no such curve, though single readings can be large or run the other way. On the % scale 0 is the no-effect control and ±100 the full control effect.

SMILES	HCMV antiviral	Pf growth 96h	Pf growth 48h	HCV inh
COCc1c(C(=O)N2CCN(c3ncccn3)CC2)oc2ccccc12	-9	?	-25%	-17%
O=C(CCCCCn1c(=S)[nH]c2cc3c(cc2c1=O)OCO3)N1CCN(Cc2ccccc2)CC1	-25	-1%	12µM*	?
COc1ccc(NC(=O)CCCn2c(=O)c3sccc3n(Cc3ccc(C)cc3)c2=O)cc1	-23	3%	-11%	-5%
Cc1cc(C)nc(N/N=C/c2ccccc2)n1	26	17%	18%	-5%
CC(C)c1ccc(NC(=O)Nc2nc(C(N)COCc3ccccc3)cs2)cc1 (centres undefined)	-95*	nt	nt	nt
CCCN1C(C(=O)c2ccccc2)=C(OC(=O)c2ccc(C)cc2)c2ccccc2S1(=O)=O	-85*	nt	nt	nt
COc1ccccc1NC(=S)NC1CCCCCCCCCCC1	-61*	?	1.5µM*	4.5µM*
S=C(Nc1ccccc1)N1CCn2cccc2C1c1cccnc1 (centres undefined)	-19	-6%	3%	?
O=C(Nc1ccc(N2CCN(C(=O)c3ccco3)CC2)cc1)c1ccc(Br)cc1	-21	?	?	-3%
Nc1c(C(=O)NCc2ccco2)c2nc3ccccc3nc2n1Cc1ccc(F)cc1	6	?	1.9µM*	?
O=C(c1c[nH]c2ccccc12)C(Cl)c1ccccc1 (centres undefined)	-100*	?	-6%[0.00184 µM]	-28%
COc1cccc(C(=O)Nc2c(C(=O)N3CCN(c4ccc(F)cc4)CC3)oc3ccccc23)c1	-27	nt	nt	nt
O=C(c1cccn2c(=O)c3cc(Cl)ccc3nc12)N1CCOCC1	62	10µM*	13µM*	-6%
COC(=O)c1ccc(Cn2c(SCc3cccc(C)c3)nc3ccncc32)cc1	-10	nt	nt	nt
CN(CC(=O)NCc1ccc(F)cc1)S(=O)(=O)c1ccc(Br)s1	-71*	-23%	-10%	5%
Oc1ccc(/C=N/Nc2nc(N3CCCC3)nc(N3CCCC3)n2)cc1O	-34	?	-11%	-16%
CCOC(=O)c1[nH]c(C)c(CCC(=O)Nc2c(C)cc(C)cc2C)c1C	-15	nt	nt	nt
Cc1ccc2nc(-c3ccccc3Cl)cc(C(=O)Nc3cc(C)on3)c2c1	-39	nt	?	13µM*
O=C(N/N=C/c1ccc(Cl)c([N+](=O)[O-])c1)c1cnccn1	-13	5%	-2%	1%
CC(=O)Nc1ccc(S(=O)(=O)NCc2cccn2Cc2cccc(C)c2)cc1	-31	nt	nt	nt
Cn1cccc1CNCCc1ccccc1F	-31	2.6µM*	-5%	1%
Cc1cc(N2C(=O)C3CCCN3C2c2cccc(Cl)c2)no1 (centres undefined)	-8	4.7µM*	9%	-8%
Cc1c(O)ccc(/C(Cc2ccc3ccccc3n2)=N\O)c1O	2	229%	259%	11µM*
CC(C)Cc1ccc(CN2CCCC(NC(=O)c3ccoc3)C2)cc1 (centres undefined)	-33	64%	10µM*	?
C/C(=N\Nc1nc(N2CCOCC2)nc(N2CCOCC2)n1)c1cccs1	-19	-22%	16%	-29%
SMILES	HCMV antiviral	Pf growth 96h	Pf growth 48h	HCV inh
Cc1ccc2c(c1)-c1onc(C(=O)N3CCN(c4cc(Cl)ccc4C)CC3)c1CO2	-6	nt	nt	nt
CC(C)[C@@H](COc1ccccc1)N1CCN(Cc2ccccc2)CCC1=O	6	6.6µM*	?	-6%
O=S(=O)(c1ccccc1)N1CCN(c2ncnc3scc(-c4ccccc4)c23)CC1	?	5%	?	?
O[C@@H]1CO[C@H]2[C@@H]1OC[C@@H]2O	nt	-8%	6%	nt
O=C(c1cccc(Cl)c1)C1CCCN(Cc2ccc(N3CCNC3=O)cc2)C1 (centres undefined)	-15	9.3µM*	?	-28%
COc1cccc(C(=O)C2CCCN(Cc3cccc(OCCO)c3)C2)c1 (centres undefined)	55	4.7µM*	?	2%
CN(C)CCCN(C(=O)c1ccc2c(c1)CCCC2)c1nc2ccc(Cl)cc2s1	-79*	1.9µM*	8.3µM*	7.9µM*
COc1ccc(OC)c(-c2cc(C(=O)NCc3cccs3)no2)c1	28	?	?	?
Cc1ccc2c(c1)=N/C(=N\c1[nH]c(O)c3ccccc13)N=2	13	nt	nt	nt
Nc1ccc(Br)c[n+]1Cc1cccc2cccnc12	-20	10µM*	?	-4%
